# Reference: publication PMC7862700, “An all-to-all approach to the identification of sequence-specific readers for epigenetic DNA modifications on cytosine”
# Experiments:
# Assay in all cases: DAPPL (digital affinity profiling via proximity ligation, sequencing); 10 mM Tris-HCl pH 7.5, 50 mM NaCl, 1 mM DTT, 4% glycerol, room temperature, 30 min; GST-TFs on glutathione beads, 16-mer random dsDNA library, 0.1% formaldehyde crosslink after washing; high values mean tight binding
# FEV = target: T1, FEV (Homo sapiens, UniProt Q99581 1-238); details: protein: recombinant; tags: N-terminal GST; dsDNA, one strand shown
# T1 sequence: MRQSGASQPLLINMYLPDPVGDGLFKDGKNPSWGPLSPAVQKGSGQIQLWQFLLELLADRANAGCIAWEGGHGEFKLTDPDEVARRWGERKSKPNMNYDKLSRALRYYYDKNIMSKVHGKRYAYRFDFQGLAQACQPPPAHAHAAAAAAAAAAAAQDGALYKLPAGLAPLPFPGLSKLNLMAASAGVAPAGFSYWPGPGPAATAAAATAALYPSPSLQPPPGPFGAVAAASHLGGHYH
# Method in brief: (§1)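 Human transcription factors were made in yeast as GST fusions, captured on glutathione beads and barcoded with DNA. With a tag-only sample included, the pool was incubated with 200 nmole of a random double-stranded 16-mer DNA library in Tris/NaCl/DTT/glycerol buffer at room temperature for 30 min, then crosslinked with 0.1% formaldehyde after washing, ligated by proximity, amplified and sequenced. For binding signal, each hexamer's read frequency for a factor is divided by its frequency for the tag-only sample.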
# ETV5 = ETV5 (Homo sapiens, UniProt P41161 1-510); details: protein: recombinant; tags: N-terminal GST; dsDNA, one strand shown
# Sequence of ETV5 (P41161 whole entry): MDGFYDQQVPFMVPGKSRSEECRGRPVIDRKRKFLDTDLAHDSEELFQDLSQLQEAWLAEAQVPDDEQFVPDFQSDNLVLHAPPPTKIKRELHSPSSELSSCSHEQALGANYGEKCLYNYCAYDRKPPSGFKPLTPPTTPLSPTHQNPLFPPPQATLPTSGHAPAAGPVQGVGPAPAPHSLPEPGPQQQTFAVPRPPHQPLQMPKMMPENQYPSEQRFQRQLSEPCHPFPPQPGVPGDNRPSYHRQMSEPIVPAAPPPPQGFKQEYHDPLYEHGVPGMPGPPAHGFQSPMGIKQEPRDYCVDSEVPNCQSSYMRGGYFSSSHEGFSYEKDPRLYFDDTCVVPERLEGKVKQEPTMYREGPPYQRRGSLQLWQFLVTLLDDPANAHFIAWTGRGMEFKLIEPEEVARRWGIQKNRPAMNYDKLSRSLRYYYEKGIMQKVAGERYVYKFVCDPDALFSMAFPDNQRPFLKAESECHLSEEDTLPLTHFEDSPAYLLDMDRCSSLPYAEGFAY
# Method in brief: as §1
# HSF1 = HSF1 (Homo sapiens, UniProt Q00613 1-529); details: protein: recombinant; tags: N-terminal GST; chain copies: 3; dsDNA, one strand shown
# Sequence of HSF1 (Q00613 whole entry): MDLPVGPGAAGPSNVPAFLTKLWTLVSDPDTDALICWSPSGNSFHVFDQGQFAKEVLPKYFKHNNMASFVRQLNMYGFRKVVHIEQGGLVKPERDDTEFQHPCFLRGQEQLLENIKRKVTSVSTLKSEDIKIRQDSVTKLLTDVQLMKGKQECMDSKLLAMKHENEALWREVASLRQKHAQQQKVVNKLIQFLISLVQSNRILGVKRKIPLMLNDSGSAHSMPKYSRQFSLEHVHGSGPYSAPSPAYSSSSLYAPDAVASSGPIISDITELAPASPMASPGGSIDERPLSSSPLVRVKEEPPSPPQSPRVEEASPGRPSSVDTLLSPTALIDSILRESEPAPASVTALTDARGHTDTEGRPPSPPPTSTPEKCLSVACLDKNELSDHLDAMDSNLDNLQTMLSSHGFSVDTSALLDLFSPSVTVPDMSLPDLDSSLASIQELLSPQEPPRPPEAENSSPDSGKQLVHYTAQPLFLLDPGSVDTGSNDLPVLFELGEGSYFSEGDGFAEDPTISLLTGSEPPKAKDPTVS
# Method in brief: as §1
# SPIC = target: T2, SPIC (Homo sapiens, UniProt Q8N5J4 1-248); details: protein: recombinant; tags: N-terminal GST; dsDNA, one strand shown
# T2 sequence: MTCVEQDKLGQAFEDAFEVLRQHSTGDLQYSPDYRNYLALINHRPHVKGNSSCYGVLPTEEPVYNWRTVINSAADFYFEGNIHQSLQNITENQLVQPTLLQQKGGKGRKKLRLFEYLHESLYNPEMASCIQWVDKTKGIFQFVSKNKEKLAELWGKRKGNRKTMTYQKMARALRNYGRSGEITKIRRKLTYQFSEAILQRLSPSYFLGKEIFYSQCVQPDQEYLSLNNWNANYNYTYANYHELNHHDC
# Method in brief: as §1
# ELF4 = ELF4 (Homo sapiens, UniProt Q99607 1-663); details: protein: recombinant; tags: N-terminal GST; dsDNA, one strand shown
# Sequence of ELF4 (Q99607 whole entry): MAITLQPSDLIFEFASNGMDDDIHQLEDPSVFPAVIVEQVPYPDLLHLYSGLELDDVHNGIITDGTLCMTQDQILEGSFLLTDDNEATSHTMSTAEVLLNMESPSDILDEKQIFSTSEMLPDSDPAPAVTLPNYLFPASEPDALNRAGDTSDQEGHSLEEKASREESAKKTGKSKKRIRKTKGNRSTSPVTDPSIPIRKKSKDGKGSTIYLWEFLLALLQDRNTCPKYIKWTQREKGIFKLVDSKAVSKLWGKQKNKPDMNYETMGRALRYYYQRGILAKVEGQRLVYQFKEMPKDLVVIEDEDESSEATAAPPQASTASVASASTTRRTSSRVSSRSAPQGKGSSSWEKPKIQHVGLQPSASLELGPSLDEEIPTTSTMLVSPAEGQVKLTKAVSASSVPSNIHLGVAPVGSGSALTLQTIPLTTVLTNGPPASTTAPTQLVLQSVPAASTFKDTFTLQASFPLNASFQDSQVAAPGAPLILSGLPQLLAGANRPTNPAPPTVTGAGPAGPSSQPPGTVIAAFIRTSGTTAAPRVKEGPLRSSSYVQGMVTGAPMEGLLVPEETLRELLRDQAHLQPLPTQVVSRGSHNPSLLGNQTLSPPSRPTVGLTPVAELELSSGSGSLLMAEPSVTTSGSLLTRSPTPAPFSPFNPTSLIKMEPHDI
# Method in brief: as §1
# ELK4 = target: T3, ELK4 (Homo sapiens, UniProt P28324-2 1-405); details: protein: recombinant; tags: N-terminal GST; dsDNA, one strand shown
# T3 sequence: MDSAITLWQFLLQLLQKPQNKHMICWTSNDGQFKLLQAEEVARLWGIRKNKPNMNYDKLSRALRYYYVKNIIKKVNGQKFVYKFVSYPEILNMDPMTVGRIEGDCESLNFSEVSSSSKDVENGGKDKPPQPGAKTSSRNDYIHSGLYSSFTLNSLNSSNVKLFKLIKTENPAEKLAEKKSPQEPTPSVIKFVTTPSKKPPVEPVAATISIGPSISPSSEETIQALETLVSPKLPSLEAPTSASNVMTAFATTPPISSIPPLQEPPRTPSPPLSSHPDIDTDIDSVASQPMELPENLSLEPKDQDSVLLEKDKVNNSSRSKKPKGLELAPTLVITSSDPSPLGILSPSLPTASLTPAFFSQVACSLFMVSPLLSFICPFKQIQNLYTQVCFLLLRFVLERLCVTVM
# Method in brief: as §1
# ETV2 = target: T4, ETV2 (Homo sapiens, UniProt O00321 1-342); details: protein: recombinant; tags: N-terminal GST; dsDNA, one strand shown
# T4 sequence: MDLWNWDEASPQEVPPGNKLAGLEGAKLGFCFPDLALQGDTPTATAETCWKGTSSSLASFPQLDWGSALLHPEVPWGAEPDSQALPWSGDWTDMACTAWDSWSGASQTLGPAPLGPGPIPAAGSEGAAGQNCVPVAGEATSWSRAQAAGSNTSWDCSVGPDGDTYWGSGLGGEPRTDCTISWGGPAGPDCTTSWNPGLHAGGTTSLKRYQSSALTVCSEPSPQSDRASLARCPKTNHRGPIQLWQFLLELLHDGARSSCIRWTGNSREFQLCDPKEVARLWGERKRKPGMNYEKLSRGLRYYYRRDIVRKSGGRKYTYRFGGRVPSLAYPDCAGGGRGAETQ
# Method in brief: as §1
# ELF3 = target: T5, ELF3 (Homo sapiens, UniProt P78545 1-371); details: protein: recombinant; tags: N-terminal GST; dsDNA, one strand shown
# T5 sequence: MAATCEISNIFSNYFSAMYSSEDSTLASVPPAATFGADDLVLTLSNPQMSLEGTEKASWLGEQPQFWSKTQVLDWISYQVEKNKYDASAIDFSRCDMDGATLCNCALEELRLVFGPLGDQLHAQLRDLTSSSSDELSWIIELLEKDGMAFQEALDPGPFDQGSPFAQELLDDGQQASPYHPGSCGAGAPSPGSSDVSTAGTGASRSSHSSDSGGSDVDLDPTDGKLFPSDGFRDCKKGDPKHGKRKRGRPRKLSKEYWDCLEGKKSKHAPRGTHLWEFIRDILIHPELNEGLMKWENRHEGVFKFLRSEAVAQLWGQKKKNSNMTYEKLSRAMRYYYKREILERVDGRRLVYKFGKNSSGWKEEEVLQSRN
# Method in brief: as §1
# CRX = CRX (Homo sapiens, UniProt O43186 1-299); details: protein: recombinant; tags: N-terminal GST; dsDNA, one strand shown
# Sequence of CRX (O43186 whole entry): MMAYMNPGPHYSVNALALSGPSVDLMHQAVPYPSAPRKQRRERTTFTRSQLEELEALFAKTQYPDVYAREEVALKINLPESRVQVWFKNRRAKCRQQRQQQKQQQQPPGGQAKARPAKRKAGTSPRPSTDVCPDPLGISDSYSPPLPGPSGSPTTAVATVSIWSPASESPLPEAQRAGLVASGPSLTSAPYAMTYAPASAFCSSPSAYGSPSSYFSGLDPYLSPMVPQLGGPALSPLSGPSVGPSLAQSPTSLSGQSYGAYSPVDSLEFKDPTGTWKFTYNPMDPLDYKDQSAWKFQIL
# Method in brief: as §1
# ETV1 = ETV1 (Homo sapiens, UniProt P50549 1-477); details: protein: recombinant; tags: N-terminal GST; dsDNA, one strand shown
# Sequence of ETV1 (P50549 whole entry): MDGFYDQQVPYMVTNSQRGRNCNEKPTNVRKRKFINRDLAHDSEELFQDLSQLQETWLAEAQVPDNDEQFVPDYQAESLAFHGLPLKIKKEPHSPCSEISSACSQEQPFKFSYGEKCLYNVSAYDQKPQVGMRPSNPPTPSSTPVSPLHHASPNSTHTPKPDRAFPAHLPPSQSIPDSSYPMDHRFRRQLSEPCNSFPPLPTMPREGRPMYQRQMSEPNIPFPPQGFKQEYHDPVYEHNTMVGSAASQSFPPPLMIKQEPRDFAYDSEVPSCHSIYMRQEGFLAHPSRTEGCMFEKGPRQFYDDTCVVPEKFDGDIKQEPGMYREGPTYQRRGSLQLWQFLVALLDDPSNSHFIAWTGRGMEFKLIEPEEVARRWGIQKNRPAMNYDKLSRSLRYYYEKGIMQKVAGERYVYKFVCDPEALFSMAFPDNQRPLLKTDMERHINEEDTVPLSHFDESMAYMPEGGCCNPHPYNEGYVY
# Method in brief: as §1
# ERF = target: T6, ERF (Homo sapiens, UniProt P50548 1-548); details: protein: recombinant; tags: N-terminal GST; dsDNA, one strand shown
# T6 sequence: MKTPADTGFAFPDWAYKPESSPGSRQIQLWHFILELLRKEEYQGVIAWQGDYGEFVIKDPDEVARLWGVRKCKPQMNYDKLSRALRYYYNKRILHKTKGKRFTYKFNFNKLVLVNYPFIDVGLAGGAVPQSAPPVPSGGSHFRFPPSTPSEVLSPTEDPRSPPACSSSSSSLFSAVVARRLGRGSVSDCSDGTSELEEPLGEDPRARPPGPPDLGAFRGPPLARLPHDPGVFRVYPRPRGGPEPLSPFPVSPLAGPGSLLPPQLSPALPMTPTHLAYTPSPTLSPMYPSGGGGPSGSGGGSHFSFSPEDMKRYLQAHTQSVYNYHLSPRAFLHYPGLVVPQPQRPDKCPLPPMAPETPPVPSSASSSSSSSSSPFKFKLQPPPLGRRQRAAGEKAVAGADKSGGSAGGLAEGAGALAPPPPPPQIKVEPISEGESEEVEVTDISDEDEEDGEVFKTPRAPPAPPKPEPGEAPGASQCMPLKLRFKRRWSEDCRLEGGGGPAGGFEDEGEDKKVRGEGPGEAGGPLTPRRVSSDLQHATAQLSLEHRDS
# Method in brief: as §1
# ETV3L = target: T7, ETV3L (Homo sapiens, UniProt Q6ZN32 1-361); details: protein: recombinant; tags: N-terminal GST; dsDNA, one strand shown
# T7 sequence: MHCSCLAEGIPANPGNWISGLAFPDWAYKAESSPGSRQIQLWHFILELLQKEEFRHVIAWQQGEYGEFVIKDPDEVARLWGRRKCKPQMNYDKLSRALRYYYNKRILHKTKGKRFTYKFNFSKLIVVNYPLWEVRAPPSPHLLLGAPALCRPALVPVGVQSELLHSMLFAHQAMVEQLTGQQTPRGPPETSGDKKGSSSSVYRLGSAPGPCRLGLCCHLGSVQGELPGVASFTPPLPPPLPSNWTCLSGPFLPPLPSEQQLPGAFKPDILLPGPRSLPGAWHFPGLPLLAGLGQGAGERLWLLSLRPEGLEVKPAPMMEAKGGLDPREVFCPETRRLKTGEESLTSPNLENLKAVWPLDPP
# Method in brief: as §1
# ETS2 = target: T8, ETS2 (Homo sapiens, UniProt P15036 1-469); details: protein: recombinant; tags: N-terminal GST; dsDNA, one strand shown
# T8 sequence: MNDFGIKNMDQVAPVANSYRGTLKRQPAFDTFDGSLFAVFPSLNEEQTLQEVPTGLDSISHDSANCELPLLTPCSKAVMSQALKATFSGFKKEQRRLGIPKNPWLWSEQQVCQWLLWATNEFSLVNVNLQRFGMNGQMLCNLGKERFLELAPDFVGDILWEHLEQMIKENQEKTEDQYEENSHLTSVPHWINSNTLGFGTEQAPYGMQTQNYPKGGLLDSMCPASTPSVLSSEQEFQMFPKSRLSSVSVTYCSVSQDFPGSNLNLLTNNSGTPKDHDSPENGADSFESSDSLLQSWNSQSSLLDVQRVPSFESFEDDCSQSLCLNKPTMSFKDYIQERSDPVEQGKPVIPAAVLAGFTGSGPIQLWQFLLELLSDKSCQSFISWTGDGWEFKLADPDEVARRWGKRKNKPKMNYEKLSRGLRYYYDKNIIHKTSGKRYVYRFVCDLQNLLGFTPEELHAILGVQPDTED
# Method in brief: as §1
# SPDEF = target: T9, SPDEF (Homo sapiens, UniProt O95238 1-335); details: protein: recombinant; tags: N-terminal GST; dsDNA, one strand shown
# T9 sequence: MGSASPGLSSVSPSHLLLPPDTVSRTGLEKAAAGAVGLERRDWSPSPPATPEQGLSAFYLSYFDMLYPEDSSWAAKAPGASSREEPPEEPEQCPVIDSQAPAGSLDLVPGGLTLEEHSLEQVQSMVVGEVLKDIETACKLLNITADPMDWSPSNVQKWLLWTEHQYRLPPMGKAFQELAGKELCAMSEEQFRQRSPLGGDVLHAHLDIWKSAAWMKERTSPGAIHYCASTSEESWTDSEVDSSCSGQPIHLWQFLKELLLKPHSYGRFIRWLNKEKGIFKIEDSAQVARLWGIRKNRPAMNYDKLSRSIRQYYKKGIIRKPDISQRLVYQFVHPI
# Method in brief: as §1
# ETV7 = target: T10, ETV7 (Homo sapiens, UniProt Q9Y603 1-341); details: protein: recombinant; tags: N-terminal GST; dsDNA, one strand shown
# T10 sequence: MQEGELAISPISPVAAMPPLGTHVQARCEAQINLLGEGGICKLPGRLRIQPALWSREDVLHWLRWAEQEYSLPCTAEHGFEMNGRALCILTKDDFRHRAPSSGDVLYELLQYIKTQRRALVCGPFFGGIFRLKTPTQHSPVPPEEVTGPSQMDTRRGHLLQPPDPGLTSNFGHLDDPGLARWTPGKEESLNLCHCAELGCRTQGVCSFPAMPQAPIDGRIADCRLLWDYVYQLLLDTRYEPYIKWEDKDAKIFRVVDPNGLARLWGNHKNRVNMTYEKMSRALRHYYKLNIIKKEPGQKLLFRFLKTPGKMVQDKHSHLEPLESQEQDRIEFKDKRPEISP
# Method in brief: as §1
# ELF5 = target: T11, ELF5 (Homo sapiens, UniProt Q9UKW6-2 1-255); details: protein: recombinant; tags: N-terminal GST; dsDNA, one strand shown
# T11 sequence: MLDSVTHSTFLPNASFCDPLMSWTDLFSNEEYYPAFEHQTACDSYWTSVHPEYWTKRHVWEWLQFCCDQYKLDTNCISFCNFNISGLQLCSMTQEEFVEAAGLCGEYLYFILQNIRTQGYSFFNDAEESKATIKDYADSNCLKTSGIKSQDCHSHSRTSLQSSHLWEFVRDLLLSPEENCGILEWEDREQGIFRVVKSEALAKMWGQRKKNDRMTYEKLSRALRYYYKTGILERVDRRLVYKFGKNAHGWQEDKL
# Method in brief: as §1
# ETV3 = target: T12, ETV3 (Homo sapiens, UniProt P41162-2 1-143); details: protein: recombinant; tags: N-terminal GST; dsDNA, one strand shown
# T12 sequence: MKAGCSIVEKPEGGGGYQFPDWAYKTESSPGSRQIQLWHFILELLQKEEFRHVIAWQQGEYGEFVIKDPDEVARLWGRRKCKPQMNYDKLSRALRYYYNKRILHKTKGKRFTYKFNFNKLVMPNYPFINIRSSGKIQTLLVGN
# Method in brief: as §1
# ETV6 = ETV6 (Homo sapiens, UniProt P41212 1-452); details: protein: recombinant; tags: N-terminal GST; dsDNA, one strand shown
# Sequence of ETV6 (P41212 whole entry): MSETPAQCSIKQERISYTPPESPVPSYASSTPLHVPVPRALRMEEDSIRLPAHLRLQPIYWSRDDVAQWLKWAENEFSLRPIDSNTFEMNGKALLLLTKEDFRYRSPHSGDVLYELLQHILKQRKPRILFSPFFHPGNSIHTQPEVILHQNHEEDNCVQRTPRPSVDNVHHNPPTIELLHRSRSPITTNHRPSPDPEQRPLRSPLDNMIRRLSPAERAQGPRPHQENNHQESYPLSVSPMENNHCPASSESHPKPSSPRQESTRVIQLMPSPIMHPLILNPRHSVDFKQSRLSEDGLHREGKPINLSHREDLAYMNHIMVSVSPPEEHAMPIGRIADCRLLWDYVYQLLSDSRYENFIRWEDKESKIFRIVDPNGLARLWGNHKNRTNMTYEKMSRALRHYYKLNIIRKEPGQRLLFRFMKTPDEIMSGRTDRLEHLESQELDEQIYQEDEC
# Method in brief: as §1
sequence,measurement,setting,value
ATTGCA,binding signal,FEV,"1.15 fold enrichment (6-mer frequency, TF over GST control)"
same,binding signal,ETV5,"1.17 fold enrichment (6-mer frequency, TF over GST control)"
same,binding signal,HSF1,"1.06 fold enrichment (6-mer frequency, TF over GST control)"
same,binding signal,SPIC,"1.1 fold enrichment (6-mer frequency, TF over GST control)"
same,binding signal,ELF4,"1.19 fold enrichment (6-mer frequency, TF over GST control)"
same,binding signal,ELK4,"1.28 fold enrichment (6-mer frequency, TF over GST control)"
same,binding signal,ETV2,"1.31 fold enrichment (6-mer frequency, TF over GST control)"
same,binding signal,ELF3,"1.13 fold enrichment (6-mer frequency, TF over GST control)"
same,binding signal,CRX,"1.11 fold enrichment (6-mer frequency, TF over GST control)"
same,binding signal,ETV1,"1.17 fold enrichment (6-mer frequency, TF over GST control)"
same,binding signal,ERF,"1.23 fold enrichment (6-mer frequency, TF over GST control)"
same,binding signal,ETV3L,"1.19 fold enrichment (6-mer frequency, TF over GST control)"
same,binding signal,ETS2,"1.15 fold enrichment (6-mer frequency, TF over GST control)"
same,binding signal,SPDEF,"1.18 fold enrichment (6-mer frequency, TF over GST control)"
same,binding signal,ETV7,"1.17 fold enrichment (6-mer frequency, TF over GST control)"
same,binding signal,ELF5,"1.16 fold enrichment (6-mer frequency, TF over GST control)"
same,binding signal,ETV3,"1.09 fold enrichment (6-mer frequency, TF over GST control)"
same,binding signal,ETV6,"1.21 fold enrichment (6-mer frequency, TF over GST control)"
